Laboratory results: the supplement of paper PMC10849652
About 8,800 targets were measured; listed, in parts, are those with a hit and a random draw of the rest. About 0.5% of all pairs of compound and target were hits. A number with no mark means an inactive call.

Key:
Test in all cases: log2 fold change, soluble protein after heating vs DMSO (PISA); higher = thermal stabilisation; K562 lysate, 10 uM; active = over 0.2 and 3.5 SD of the protein, either way, in both replicates (recomputed)
[1] = compound: C1=CC=C(C=C1)[C@H](COC2=CC3=C(C=C2)NC(=O)N3)NC(=O)C4=CC=CN(C4=O)CC5=CC(=C(C=C5)F)F
Summary of the method: (§1)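 To prepare the extract, K562 pellets were dounce-homogenised in PBS pH 7.4 with 1 mM MgCl2, giving crude material at 1 mg/mL protein. This was treated with 10 μM compound for 30 min, then heated in aliquots for 3 min over 48°C-58°C before pooling and addition of NP-40 to 0.5% at 4°C. Centrifugation at 21,000xg for 90 min left soluble protein in the supernatant, which TMTpro 16plex LC-MS/MS quantified with equalised channel sums. Results are log-two fold changes in thermal stability compared with solvent controls, from duplicates.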

[2] = compound: CC1=C(SC2=C1C(=N[C@H](C3=NN=C(N32)C)CC(=O)N)C4=CC=C(C=C4)Cl)C
Summary of the method: as §1

[3] = compound: Cc1sc2c(c1C)C(c1ccc(Cl)cc1)=N[C@@H](CC(=O)OC(C)(C)C)c1nnc(C)n1-2
Summary of the method: as §1

[4] = compound: c1ccc([C@@H]2C[C@H]2NC2CCNCC2)cc1
Summary of the method: as §1

[5] = compound: CC1=C2C(=CC=C1)N=C(N(C2=O)C3=CC=CC=C3C)CN4C=NC5=C(N=CN=C54)N
Summary of the method: as §1

UniProt Q13948, sequence (Q13948 whole entry, looked up): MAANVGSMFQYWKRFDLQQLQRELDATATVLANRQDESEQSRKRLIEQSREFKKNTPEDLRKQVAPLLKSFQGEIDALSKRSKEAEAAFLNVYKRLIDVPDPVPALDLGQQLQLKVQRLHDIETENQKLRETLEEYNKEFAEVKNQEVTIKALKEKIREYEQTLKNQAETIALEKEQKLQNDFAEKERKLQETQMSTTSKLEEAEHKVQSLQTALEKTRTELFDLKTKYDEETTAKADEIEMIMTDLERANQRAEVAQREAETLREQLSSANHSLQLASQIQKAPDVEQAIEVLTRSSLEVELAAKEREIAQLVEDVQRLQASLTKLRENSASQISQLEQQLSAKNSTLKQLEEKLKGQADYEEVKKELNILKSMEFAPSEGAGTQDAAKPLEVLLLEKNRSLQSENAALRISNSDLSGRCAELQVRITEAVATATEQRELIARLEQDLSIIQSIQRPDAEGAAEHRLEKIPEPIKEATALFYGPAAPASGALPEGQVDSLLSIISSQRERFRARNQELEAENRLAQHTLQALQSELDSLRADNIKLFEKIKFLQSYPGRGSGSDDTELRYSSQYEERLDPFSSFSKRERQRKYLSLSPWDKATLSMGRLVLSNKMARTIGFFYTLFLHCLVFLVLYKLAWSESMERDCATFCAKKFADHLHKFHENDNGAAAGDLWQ
UniProt Q6UX07, sequence (Q6UX07 whole entry, looked up): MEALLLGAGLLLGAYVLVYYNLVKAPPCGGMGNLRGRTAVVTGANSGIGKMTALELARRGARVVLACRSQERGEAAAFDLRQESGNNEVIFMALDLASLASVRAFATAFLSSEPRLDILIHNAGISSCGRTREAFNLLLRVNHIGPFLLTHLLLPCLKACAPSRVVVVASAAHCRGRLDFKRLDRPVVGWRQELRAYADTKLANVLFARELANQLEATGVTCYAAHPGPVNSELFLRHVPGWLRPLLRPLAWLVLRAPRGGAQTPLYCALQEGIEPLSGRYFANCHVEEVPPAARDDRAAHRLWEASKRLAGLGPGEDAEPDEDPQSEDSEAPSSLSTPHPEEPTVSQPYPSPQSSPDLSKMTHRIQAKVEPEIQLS
UniProt P53355, sequence (P53355 whole entry, looked up): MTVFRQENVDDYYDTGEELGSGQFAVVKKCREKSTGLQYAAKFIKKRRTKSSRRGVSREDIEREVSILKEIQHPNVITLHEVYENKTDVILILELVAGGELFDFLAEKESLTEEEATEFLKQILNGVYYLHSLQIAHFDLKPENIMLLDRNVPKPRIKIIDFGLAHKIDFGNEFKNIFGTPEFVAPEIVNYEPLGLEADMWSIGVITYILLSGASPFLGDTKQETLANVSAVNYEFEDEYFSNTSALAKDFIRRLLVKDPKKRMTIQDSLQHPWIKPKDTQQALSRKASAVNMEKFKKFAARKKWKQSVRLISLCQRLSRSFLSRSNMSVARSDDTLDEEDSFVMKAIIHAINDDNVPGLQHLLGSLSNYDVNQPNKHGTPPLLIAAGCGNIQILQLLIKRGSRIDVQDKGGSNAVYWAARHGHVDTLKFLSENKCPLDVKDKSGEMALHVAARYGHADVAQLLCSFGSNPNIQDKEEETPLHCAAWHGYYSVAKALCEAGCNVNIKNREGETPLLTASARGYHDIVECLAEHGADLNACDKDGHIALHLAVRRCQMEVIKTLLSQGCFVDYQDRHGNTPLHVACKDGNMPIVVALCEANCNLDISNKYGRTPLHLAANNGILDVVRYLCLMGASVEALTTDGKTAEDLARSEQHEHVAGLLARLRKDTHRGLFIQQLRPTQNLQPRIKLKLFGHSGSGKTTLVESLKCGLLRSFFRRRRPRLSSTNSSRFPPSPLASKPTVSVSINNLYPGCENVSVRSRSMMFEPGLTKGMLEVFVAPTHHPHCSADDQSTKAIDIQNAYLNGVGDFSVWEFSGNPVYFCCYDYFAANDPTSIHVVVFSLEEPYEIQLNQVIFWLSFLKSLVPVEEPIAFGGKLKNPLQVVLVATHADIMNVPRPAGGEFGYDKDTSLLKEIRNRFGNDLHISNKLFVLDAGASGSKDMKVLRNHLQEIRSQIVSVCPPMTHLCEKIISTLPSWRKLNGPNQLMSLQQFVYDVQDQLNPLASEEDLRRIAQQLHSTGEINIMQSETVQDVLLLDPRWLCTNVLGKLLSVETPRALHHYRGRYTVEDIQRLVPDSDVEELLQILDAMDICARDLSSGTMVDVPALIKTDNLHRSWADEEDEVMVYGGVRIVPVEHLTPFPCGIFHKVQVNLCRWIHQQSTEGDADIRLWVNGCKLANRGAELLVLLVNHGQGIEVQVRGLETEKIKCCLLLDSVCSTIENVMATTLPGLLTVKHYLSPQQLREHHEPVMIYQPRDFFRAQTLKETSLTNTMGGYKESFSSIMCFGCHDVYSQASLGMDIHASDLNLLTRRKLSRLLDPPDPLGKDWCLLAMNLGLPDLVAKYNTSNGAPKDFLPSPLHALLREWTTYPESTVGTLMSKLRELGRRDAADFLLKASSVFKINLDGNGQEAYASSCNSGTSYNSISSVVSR
UniProt P30622, sequence (P30622 whole entry, looked up): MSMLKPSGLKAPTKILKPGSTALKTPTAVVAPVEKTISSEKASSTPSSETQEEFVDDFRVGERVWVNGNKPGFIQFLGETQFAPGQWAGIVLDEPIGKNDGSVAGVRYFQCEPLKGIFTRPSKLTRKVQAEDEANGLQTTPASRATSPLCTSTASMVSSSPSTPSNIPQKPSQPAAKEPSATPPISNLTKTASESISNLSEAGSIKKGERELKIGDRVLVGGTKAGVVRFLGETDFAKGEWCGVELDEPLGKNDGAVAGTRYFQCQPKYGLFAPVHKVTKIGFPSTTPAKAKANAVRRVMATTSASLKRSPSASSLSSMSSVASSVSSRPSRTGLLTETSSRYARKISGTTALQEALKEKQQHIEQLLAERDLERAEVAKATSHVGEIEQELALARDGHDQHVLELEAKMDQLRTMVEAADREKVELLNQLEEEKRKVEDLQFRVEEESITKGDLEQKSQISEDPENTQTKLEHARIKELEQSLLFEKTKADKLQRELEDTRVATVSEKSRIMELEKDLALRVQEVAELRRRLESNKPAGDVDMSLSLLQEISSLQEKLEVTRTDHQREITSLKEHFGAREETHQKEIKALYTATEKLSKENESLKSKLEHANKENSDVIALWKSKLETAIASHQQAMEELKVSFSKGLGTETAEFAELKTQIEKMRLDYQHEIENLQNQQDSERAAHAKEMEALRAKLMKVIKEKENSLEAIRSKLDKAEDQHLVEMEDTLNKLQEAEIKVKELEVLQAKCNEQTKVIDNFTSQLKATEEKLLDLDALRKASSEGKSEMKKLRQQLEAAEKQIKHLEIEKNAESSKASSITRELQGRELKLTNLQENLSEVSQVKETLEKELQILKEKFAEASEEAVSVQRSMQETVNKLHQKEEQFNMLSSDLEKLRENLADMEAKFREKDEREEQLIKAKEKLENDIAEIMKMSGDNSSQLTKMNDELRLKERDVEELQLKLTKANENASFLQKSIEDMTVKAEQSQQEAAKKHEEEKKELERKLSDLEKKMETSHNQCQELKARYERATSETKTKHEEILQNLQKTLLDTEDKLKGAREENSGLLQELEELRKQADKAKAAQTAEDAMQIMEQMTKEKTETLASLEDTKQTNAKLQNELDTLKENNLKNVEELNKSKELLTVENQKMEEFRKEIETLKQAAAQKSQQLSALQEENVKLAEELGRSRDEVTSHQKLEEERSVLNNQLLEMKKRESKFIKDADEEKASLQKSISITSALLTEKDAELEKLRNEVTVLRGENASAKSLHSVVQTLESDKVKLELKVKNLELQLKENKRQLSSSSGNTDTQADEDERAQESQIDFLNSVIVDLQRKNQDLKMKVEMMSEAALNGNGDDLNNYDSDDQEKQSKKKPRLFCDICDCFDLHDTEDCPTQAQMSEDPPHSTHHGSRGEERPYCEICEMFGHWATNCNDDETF
UniProt P24311, sequence (P24311 whole entry, looked up): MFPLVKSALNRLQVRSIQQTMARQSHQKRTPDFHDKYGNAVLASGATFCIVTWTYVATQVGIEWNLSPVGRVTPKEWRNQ
UniProt O75534, sequence (O75534 whole entry, looked up): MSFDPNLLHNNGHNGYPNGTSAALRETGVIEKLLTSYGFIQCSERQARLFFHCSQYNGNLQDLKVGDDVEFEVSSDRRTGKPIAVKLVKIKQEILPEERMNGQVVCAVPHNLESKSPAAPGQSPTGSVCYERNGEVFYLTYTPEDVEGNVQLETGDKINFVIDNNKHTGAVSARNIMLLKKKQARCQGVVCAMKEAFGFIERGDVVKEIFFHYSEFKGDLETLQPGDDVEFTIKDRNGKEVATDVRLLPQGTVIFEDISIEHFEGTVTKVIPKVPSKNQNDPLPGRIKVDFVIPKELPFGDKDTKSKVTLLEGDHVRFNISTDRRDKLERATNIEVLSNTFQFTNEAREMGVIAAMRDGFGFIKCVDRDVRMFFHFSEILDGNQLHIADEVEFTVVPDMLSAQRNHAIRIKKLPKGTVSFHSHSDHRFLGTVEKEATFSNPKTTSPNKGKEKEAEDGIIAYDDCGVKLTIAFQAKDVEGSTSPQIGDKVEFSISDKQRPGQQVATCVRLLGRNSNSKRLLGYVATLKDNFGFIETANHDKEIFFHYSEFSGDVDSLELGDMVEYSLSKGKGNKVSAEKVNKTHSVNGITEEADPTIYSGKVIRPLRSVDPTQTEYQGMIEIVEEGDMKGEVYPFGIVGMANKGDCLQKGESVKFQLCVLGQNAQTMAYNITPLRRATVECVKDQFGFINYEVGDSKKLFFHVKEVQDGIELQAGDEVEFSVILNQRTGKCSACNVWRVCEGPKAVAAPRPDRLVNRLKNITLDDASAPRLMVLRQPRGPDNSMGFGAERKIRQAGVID
UniProt O14810, sequence (O14810 whole entry, looked up): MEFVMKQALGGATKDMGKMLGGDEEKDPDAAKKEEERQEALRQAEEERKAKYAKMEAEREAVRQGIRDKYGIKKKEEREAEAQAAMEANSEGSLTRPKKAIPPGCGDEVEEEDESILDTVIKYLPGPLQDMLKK

| Target | log2 fold change [1] | log2 fold change [2] | log2 fold change [3] | log2 fold change [4] | log2 fold change [5] |
| --- | --- | --- | --- | --- | --- |
| DHRS13 (UniProt Q6UX07) | -0.13 | 0.059 | -0.099 |  |  |
| CHMP4A (UniProt H0YIN6) | 0.032 | 0.166 | -0.222 | -0.12 |  |
| DESI2 (UniProt Q9BSY9) |  |  |  | -0.038 | -0.142 |
| CPLX1 (UniProt O14810) |  |  | -0.239 |  | -0.08 |
| CLASP2 (UniProt O75122) | 0.16 | -0.248 |  | 0.002 | -0.105 |
| COL12A1 (UniProt Q99715) |  |  | -0.078 |  | 0.08 |
| DCTN1 isoform 4 (UniProt Q14203) |  |  | -0.13 | -0.452 | 0.013 |
| DNM2 isoform 4 (UniProt P50570) |  |  | 0.025 | -0.043 |  |
| CLIP1 isoform 2 (UniProt P30622) | 0.11 | -0.03 | 0.009 | -0.002 |  |
| CSDE1 isoform 3 (UniProt O75534) | -0.18 | -0.098 |  | 0.043 |  |
| CUX1 isoform 2 (UniProt Q13948) |  |  | 0.075 | 0.193 | 0.03 |
| DAPK1 isoform 3 (UniProt P53355) |  |  | 0.013 | 0.039 | 0.035 |
| COX7B (UniProt P24311) |  |  | -0.027 | -0.075 | -0.031 |
